# Measurements as given in the supplement of paper PMC8728848.
# Only a selection was taken, and the strongest signals are over-represented in it overall.
# B1: GST Gap3 (Streptococcus parasanguinis) (protein)
# chain: MTKQLISEIYWNEIRKGENYLYGSQIKFQEDLVNFYNPQLASGKPIVTFKSRTNYQGDRHSPDLPILIQGNRYLLEYQIDAVPANSFFLQLDFFNRQAEQIESIVLRNSGESFIFPKDTFTYTLTLMSAGCQSVTYQKFMIYDINDEEKKNHIVENRYLRELLPKDLDLVKNLIEYI
# Columns and labels:
# Assay in all cases: glycan array binding signal (z-score within array); higher = stronger binding
# Settings in all cases: glycan notation: IUPAC condensed, linker removed
# [1] = target: Fuc(a1-2)Gal(b1-3)GlcNAc(b1-3)[Fuc(a1-3)[Gal(b1-4)]GlcNAc(b1-6)]Gal(b1-4)Glc
# In short: (§1)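 Columns mapping to the same glycan were averaged after glycan names were converted to IUPAC-condensed notation. The data come from 3228 arrays in the Consortium for Functional Glycomics database, limited to those with an available protein sequence. Binding is reported as a within-array Z-score averaged across arrays of one protein sequence and across linkers.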
# [2] = target: Fuc(a1-2)Gal(b1-3)[Fuc(a1-4)]GlcNAc(b1-2)Man(a1-3)[Fuc(a1-2)Gal(b1-3)[Fuc(a1-4)]GlcNAc(b1-2)Man(a1-3)]Man(b1-4)GlcNAc(b1-4)GlcNAc
# In short: as §1
# [3] = target: Fuc(a1-2)Gal(b1-4)GlcNAc(b1-2)Man(a1-3)[Fuc(a1-2)Gal(b1-4)GlcNAc(b1-2)Man(a1-6)]Man(b1-4)GlcNAc(b1-4)GlcNAc
# In short: as §1
# [4] = target: Fuc(a1-2)Gal(b1-4)GlcNAc(b1-2)Man(a1-3)[Fuc(a1-2)Gal(b1-4)GlcNAc(b1-2)Man(a1-6)]Man(b1-4)GlcNAc(b1-4)[Fuc(a1-6)]GlcNAc
# In short: as §1
# [5] = target: Fuc(a1-2)Gal(b1-4)GlcNAc(b1-3)[Fuc(a1-3)[Gal(b1-4)]GlcNAc(b1-6)]Gal(b1-4)Glc
# In short: as §1
# [6] = target: Fuc(a1-2)Gal(b1-4)GlcNAc(b1-6)GalNAc
# In short: as §1
# [7] = target: Fuc(a1-2)Gal6S(b1-3)GlcNAc6S
# In short: as §1
# [8] = target: Fuc(a1-2)Gal6S(b1-4)GlcNAc
# In short: as §1
# [9] = target: Fuc(a1-2)[Gal(a1-3)]Gal(b1-3)GlcNAc(b1-6)GalNAc
# In short: as §1
# [10] = target: Fuc(a1-2)[Gal(a1-3)]Gal(b1-4)GlcNAc(b1-2)Man(a1-3)[Fuc(a1-2)[Gal(a1-3)]Gal(b1-4)GlcNAc(b1-2)Man(a1-6)]Man(b1-4)GlcNAc(b1-4)GlcNAc
# In short: as §1
# [11] = target: Fuc(a1-2)[GalNAc(a1-3)]Gal(b1-4)GlcNAc(b1-3)[Fuc(a1-2)[GalNAc(a1-3)]Gal(b1-4)GlcNAc(b1-6)]GalNAc
# In short: as §1
# [12] = target: Fuc(a1-3)[Gal(b1-4)]GlcNAc(b1-3)GalNAc
# In short: as §1
# [13] = target: Gal(b1-3)GlcNAc(b1-3)Gal(b1-4)GlcNAc(b1-3)Gal(b1-4)GlcNAc(b1-2)[Gal(b1-3)GlcNAc(b1-3)Gal(b1-4)GlcNAc(b1-3)Gal(b1-4)GlcNAc(b1-6)]Man(a1-6)[Gal(b1-3)GlcNAc(b1-3)Gal(b1-4)GlcNAc(b1-3)Gal(b1-4)GlcNAc(b1-2)Man(a1-3)]Man(b1-4)GlcNAc(b1-4)[Fuc(a1-6)]GlcNAc
# In short: as §1
# [14] = target: Gal(b1-3)GlcNAc(b1-3)Gal(b1-4)GlcNAc(b1-6)[Gal(b1-3)GlcNAc(b1-3)]Gal(b1-4)Glc
# In short: as §1
# [15] = target: Gal(b1-3)GlcNAc(b1-6)GalNAc
# In short: as §1
# [16] = target: Gal(b1-3)[Fuc(a1-4)]GlcNAc(b1-2)Man(a1-3)[Gal(b1-3)[Fuc(a1-4)]GlcNAc(b1-2)Man(a1-6)]Man(b1-4)GlcNAc(b1-4)GlcNAc
# In short: as §1
# [17] = target: Gal(b1-4)GlcNAc(b1-2)[Gal(b1-4)GlcNAc(b1-6)]Man(a1-6)[GlcNAc(b1-4)][Gal(b1-4)GlcNAc(b1-2)[Gal(b1-4)GlcNAc(b1-4)]Man(a1-3)]Man(b1-4)GlcNAc(b1-4)[Fuc(a1-6)]GlcNAc
# In short: as §1
# [18] = target: Gal(b1-4)GlcNAc(b1-3)Gal(b1-4)GlcNAc(b1-3)Gal(b1-4)GlcNAc(b1-3)Gal(b1-4)GlcNAc(b1-2)[Gal(b1-4)GlcNAc(b1-3)Gal(b1-4)GlcNAc(b1-3)Gal(b1-4)GlcNAc(b1-3)Gal(b1-4)GlcNAc(b1-6)]Man(a1-6)[Gal(b1-4)GlcNAc(b1-3)Gal(b1-4)GlcNAc(b1-3)Gal(b1-4)GlcNAc(b1-3)Gal(b1-4)GlcNAc(b1-2)Man(a1-3)]Man(b1-4)GlcNAc(b1-4)[Fuc(a1-6)]GlcNAc
# In short: as §1
# [19] = target: Gal(b1-4)GlcNAc(b1-3)Gal(b1-4)[Fuc(a1-3)GlcNAc(b1-6)]Gal(b1-4)Glc
# In short: as §1
# [20] = target: Gal(b1-4)GlcNAc(b1-6)Gal(b1-4)GlcNAc(b1-6)GalNAc
# In short: as §1
# [21] = target: Gal3S(b1-4)[Fuc(a1-3)]Glc6S
# In short: as §1
# [22] = target: Gal3S(b1-4)[Fuc(a1-3)]GlcNAc
# In short: as §1
# GalNAc(b1-4)GlcNAc = target: GalNAc(b1-4)GlcNAc
# In short: as §1
# GalNAc4S6S(b1-4)GlcNAc = target: GalNAc4S6S(b1-4)GlcNAc
# In short: as §1
# Glc(a1-4)Glc = target: Glc(a1-4)Glc
# In short: as §1
# Glc(a1-6)Glc(a1-6)Glc = target: Glc(a1-6)Glc(a1-6)Glc
# In short: as §1
# Glc(b1-4)Glc = target: Glc(b1-4)Glc
# In short: as §1
# [23] = target: GlcNAc(a1-3)Gal(b1-4)GlcNAc
# In short: as §1
# [24] = target: GlcNAc(a1-4)Gal(b1-4)GlcNAc(b1-3)Gal(b1-4)[Fuc(a1-3)]GlcNAc(b1-3)Gal(b1-4)[Fuc(a1-3)]GlcNAc
# In short: as §1
# [25] = target: GlcNAc(a1-6)Gal(b1-4)GlcNAc
# In short: as §1
# [26] = target: GlcNAc(b1-3)Gal(b1-4)GlcNAc(b1-2)[GlcNAc(b1-3)Gal(b1-4)GlcNAc(b1-6)]Man(a1-6)[GlcNAc(b1-3)Gal(b1-4)GlcNAc(b1-2)Man(a1-3)]Man(b1-4)GlcNAc(b1-4)GlcNAc
# In short: as §1
# [27] = target: GlcNAc(b1-3)Gal(b1-4)GlcNAc(b1-3)Gal(b1-4)GlcNAc(b1-2)Man(a1-3)[GlcNAc(b1-3)Gal(b1-4)GlcNAc(b1-3)Gal(b1-4)GlcNAc(b1-2)Man(a1-6)]Man(b1-4)GlcNAc(b1-4)[Fuc(a1-6)]GlcNAc
# In short: as §1
# [28] = target: GlcNAc(b1-3)Gal(b1-4)GlcNAc(b1-3)[GlcNAc(b1-3)Gal(b1-4)GlcNAc(b1-3)]GalNAc
# In short: as §1
# [29] = target: GlcNAc6S(b1-3)Gal(b1-4)GlcNAc
# In short: as §1
# Man(a1-2)Man(a1-3)Man = target: Man(a1-2)Man(a1-3)Man
# In short: as §1
# [30] = target: Man(a1-2)Man(a1-6)[Man(a1-3)]Man(a1-6)[Man(a1-2)Man(a1-2)Man(a1-3)]Man
# In short: as §1
# [31] = target: Man(a1-3)[Man(a1-6)]Man(a1-6)[Man(a1-3)]Man
# In short: as §1
# MurNAc(b1-4)GlcNAc = target: MurNAc(b1-4)GlcNAc
# In short: as §1
# [32] = target: Neu5Ac(a2-3)Gal(b1-3)GalNAc(b1-3)Gal(b1-4)GlcNAc
# In short: as §1
# [33] = target: Neu5Ac(a2-3)Gal(b1-3)GlcNAc(b1-2)Man(a1-3)[Neu5Ac(a2-3)Gal(b1-3)GlcNAc(b1-2)Man(a1-6)]Man(b1-4)GlcNAc(b1-4)GlcNAc
# In short: as §1
# [34] = target: Neu5Ac(a2-3)Gal(b1-3)[GlcNAc(b1-6)]GalNAc
# In short: as §1
# [35] = target: Neu5Ac(a2-3)Gal(b1-4)GlcNAc(b1-2)Man(a1-3)[GlcNAc(b1-4)][Neu5Ac(a2-3)Gal(b1-4)GlcNAc(b1-2)Man(a1-6)]Man(b1-4)GlcNAc(b1-4)GlcNAc
# In short: as §1
# [36] = target: Neu5Ac(a2-3)Gal(b1-4)GlcNAc(b1-2)Man(a1-3)[Neu5Ac(a2-3)Gal(b1-4)GlcNAc(b1-2)Man(a1-6)]Man(b1-4)GlcNAc(b1-4)[Fuc(a1-6)]GlcNAc
# In short: as §1
# [37] = target: Neu5Ac(a2-3)Gal(b1-4)GlcNAc(b1-3)[Neu5Ac(a2-3)Gal(b1-4)GlcNAc(b1-6)]GalNAc
# In short: as §1
# [38] = target: Neu5Ac(a2-3)Gal(b1-4)GlcNAc(b1-6)[Gal(b1-3)]GalNAc
# In short: as §1
# [39] = target: Neu5Ac(a2-3)Gal(b1-4)[Fuc(a1-3)]GlcNAc(b1-3)Gal
# In short: as §1
# [40] = target: Neu5Ac(a2-3)Gal(b1-4)[Fuc(a1-3)]GlcNAc(b1-6)[Neu5Ac(a2-3)Gal(b1-3)]GalNAc
# In short: as §1
# [41] = target: Neu5Ac(a2-3)Gal6S(b1-4)[Fuc(a1-3)]GlcNAc
# In short: as §1
# Neu5Ac(a2-3)GalNAc = target: Neu5Ac(a2-3)GalNAc
# In short: as §1
# [42] = target: Neu5Ac(a2-6)Gal(b1-4)GlcNAc(b1-2)Man(a1-6)[GlcNAc(b1-2)Man(a1-3)]Man(b1-4)GlcNAc(b1-4)GlcNAc
# In short: as §1
# [43] = target: Neu5Ac(a2-6)GlcNAc(b1-4)GlcNAc
# In short: as §1
# [44] = target: Neu5Ac(a2-8)Neu5Ac(a2-8)Neu5Ac
# In short: as §1
# [45] = target: Neu5Gc(a2-3)Gal(b1-4)GlcNAc
# In short: as §1
binder,measurement,setting,value
B1,glycan array binding signal (z-score),[1],-0.027
same,glycan array binding signal (z-score),[2],2.3
same,glycan array binding signal (z-score),[3],3.16
same,glycan array binding signal (z-score),[4],-0.105
same,glycan array binding signal (z-score),[5],-0.573
same,glycan array binding signal (z-score),[6],-0.108
same,glycan array binding signal (z-score),[7],2.06
same,glycan array binding signal (z-score),[8],-0.073
same,glycan array binding signal (z-score),[9],-0.112
same,glycan array binding signal (z-score),[10],0.383
same,glycan array binding signal (z-score),[11],-0.377
same,glycan array binding signal (z-score),[12],0.287
same,glycan array binding signal (z-score),[13],4.03
same,glycan array binding signal (z-score),[14],0.052
same,glycan array binding signal (z-score),[15],0.002
same,glycan array binding signal (z-score),[16],3.61
same,glycan array binding signal (z-score),[17],0.228
same,glycan array binding signal (z-score),[18],2.32
same,glycan array binding signal (z-score),[19],-0.093
same,glycan array binding signal (z-score),[20],-0.125
same,glycan array binding signal (z-score),[21],1.61
same,glycan array binding signal (z-score),[22],-0.723
same,glycan array binding signal (z-score),GalNAc(b1-4)GlcNAc,0.123
same,glycan array binding signal (z-score),GalNAc4S6S(b1-4)GlcNAc,-0.267
same,glycan array binding signal (z-score),Glc(a1-4)Glc,3.14
same,glycan array binding signal (z-score),Glc(a1-6)Glc(a1-6)Glc,0.005
same,glycan array binding signal (z-score),Glc(b1-4)Glc,-0.381
same,glycan array binding signal (z-score),[23],-0.406
same,glycan array binding signal (z-score),[24],2.24
same,glycan array binding signal (z-score),[25],0.544
same,glycan array binding signal (z-score),[26],3.45
same,glycan array binding signal (z-score),[27],0.269
same,glycan array binding signal (z-score),[28],-0.518
same,glycan array binding signal (z-score),[29],-0.145
same,glycan array binding signal (z-score),Man(a1-2)Man(a1-3)Man,-0.273
same,glycan array binding signal (z-score),[30],-0.335
same,glycan array binding signal (z-score),[31],-0.516
same,glycan array binding signal (z-score),MurNAc(b1-4)GlcNAc,-0.582
same,glycan array binding signal (z-score),[32],-0.123
same,glycan array binding signal (z-score),[33],-0.211
same,glycan array binding signal (z-score),[34],-0.638
same,glycan array binding signal (z-score),[35],-0.195
same,glycan array binding signal (z-score),[36],2.2
same,glycan array binding signal (z-score),[37],-0.511
same,glycan array binding signal (z-score),[38],-0.323
same,glycan array binding signal (z-score),[39],-0.462
same,glycan array binding signal (z-score),[40],3.62
same,glycan array binding signal (z-score),[41],0.06
same,glycan array binding signal (z-score),Neu5Ac(a2-3)GalNAc,-0.101
same,glycan array binding signal (z-score),[42],-0.269
same,glycan array binding signal (z-score),[43],-0.465
same,glycan array binding signal (z-score),[44],0.585
same,glycan array binding signal (z-score),[45],-0.209
